This note sets out measurements from PubChem BioAssay (Tox21).

Structures are written as SMILES. Results filed as inconclusive are left out. The source made the active and inactive calls. Unless noted, calls follow the shape of the dose curve; as a rule, active = well fitted curve in the direction sought with a large enough effect in the repeat runs; inconclusive = weak or mixed curves; inactive = no such curve, though single readings can be large; an effect the other way counts as inactive or inconclusive.

Test [1] can be described thus: qHTS assay to identify small molecule agonists of the androgen receptor (AR) signaling pathway in the presence of an antagonist - cell viability counter screen (AID 1259379).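 Also: MDA-kb2 human breast cancer cells carrying an MMTV luciferase reporter; series mostly up to about 92 µM; nearly all actives have a fitted effect of over 25% in size.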 The method, boiled down: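 Nilutamide-containing (3.0uM final) MDA-kb2 cultures, 3,000 cells/well, were treated with compounds across 15 concentrations. After 16 hr at 37C with no CO2, cell viability was determined by CellTiter-Fluor fluorescence in the luciferase assay wells.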
For orientation: In qHTS, concentration-response curves come from the screen itself.

Test [2] can be described thus: qHTS assay to identify small molecule agonists of the estrogen receptor beta (ER-beta) signaling pathway - cell viability counter screen (AID 1259380). Also: nearly all actives have a fitted effect of over 30% in size. Also: potency is read from the fitted curve at half-maximal effect. The method, boiled down:
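Steps: plate ER-beta-UAS-bla HEK293T cells, rest 6 hr; add compounds in DMSO; incubate 16 hr at 37C, 5% CO2; add FRET substrate 2 hr; add CellTiter-Glo, wait 30 min at room temperature; read luminescence.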

The target in test [3] is Androgen receptor (Homo sapiens) (UniProt P10275). In words: qHTS assay to identify small molecule agonists of the androgen receptor (AR) signaling pathway in the presence of an antagonist (AID 1259381; calls by dose curve; also: nearly all actives have a fitted effect of over 15% in size). The method, boiled down:
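Reporter-gene luminescence from MDA-kb2 cells exposed 16hr at 37C (0% CO2) to 15-point compound titrations with 3.0uM final nilutamide as AR antagonist.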

Test [4] is described as follows: qHTS assay to identify small molecule antagonists of the estrogen receptor beta (ER-beta) signaling pathway - cell viability counter screen (AID 1259382). Also: nearly all actives have a fitted effect of over 55% in size. Also: potency is read from the fitted curve at half-maximal effect. The method, boiled down:
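Viability is scored by CellTiter-Glo luminescence (30 min, room temperature) in ER-beta-UAS-bla HEK293T wells already read for reporter fluorescence. Compound exposure lasts 16 hr at 37C alongside 1nM 17-beta-estradiol in charcoal-stripped serum medium.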

The target in test [5] is Estrogen receptor (Homo sapiens) (UniProt P03372). In words: qHTS assay to identify small molecule agonists of the estrogen receptor alpha (ER-alpha) signaling pathway in the presence of an antagonist (AID 1259383; calls by dose curve; also: top concentration of the series differs between compounds; nearly all actives have a fitted effect of over 15% in size). The method, boiled down: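 Readout was ERE-driven luciferase luminescence in VM7Luc4E2 cells, which express full-length ER-alpha endogenously. Compounds were tested at 15 concentrations for 22hr alongside 10.0nM ICI-182,780 (final concentration).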
Estrogen receptor (Homo sapiens), sequence (P03372 whole entry, looked up): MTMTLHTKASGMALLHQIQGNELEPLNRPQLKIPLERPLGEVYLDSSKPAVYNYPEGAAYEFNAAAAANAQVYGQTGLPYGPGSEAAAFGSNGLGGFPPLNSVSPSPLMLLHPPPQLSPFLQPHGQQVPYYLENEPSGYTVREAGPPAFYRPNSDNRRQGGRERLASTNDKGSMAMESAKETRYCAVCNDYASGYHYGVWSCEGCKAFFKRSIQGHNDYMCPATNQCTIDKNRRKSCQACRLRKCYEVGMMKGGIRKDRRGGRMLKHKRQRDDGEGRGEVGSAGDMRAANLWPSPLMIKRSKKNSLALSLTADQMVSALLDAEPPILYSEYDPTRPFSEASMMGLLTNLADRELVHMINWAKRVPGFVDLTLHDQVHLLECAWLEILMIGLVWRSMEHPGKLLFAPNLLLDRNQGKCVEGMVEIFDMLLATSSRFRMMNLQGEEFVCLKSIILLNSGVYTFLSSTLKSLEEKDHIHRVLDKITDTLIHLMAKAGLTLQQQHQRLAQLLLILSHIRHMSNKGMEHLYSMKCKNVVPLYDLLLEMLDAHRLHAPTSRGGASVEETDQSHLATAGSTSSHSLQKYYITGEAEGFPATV

A short description of test [6]: qHTS assay to identify small molecule agonists or antagonists of the thyroid stimulating hormone receptor (TSHR) signaling pathway - wild type cell line counter screen (AID 1259384; calls by dose curve). The method, boiled down: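 Wild-type Hek293 cells, 800/well, 18 h at 37C, then compound with Ro20-1724 for 30 min RT. cAMP by HTRF (cAMP-d2/anti-cAMP cryptate), 1 h RT, fluorescence read. 15 concentrations, triplicates.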

For test [7], the target named is Thyrotropin receptor (Homo sapiens) (UniProt P16473). The test can be described thus: qHTS assay to identify small molecule antagonists of the thyroid stimulating hormone receptor (TSHR) signaling pathway (AID 1259385; calls by dose curve; also: nearly all actives have a fitted effect of over 20% in size; also: potency is read from the fitted curve at half-maximal effect). The method, boiled down:
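TSHR-HEK293 cells (800/well) plated 18 h, then compounds with Ro20-1724 and TSH at 1.5 ng/mL final, 30 min at room temperature. cAMP quantified by HTRF (cAMP-d2/anti-cAMP-cryptate, 1 h); 15 concentrations in triplicate.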

Test [8] can be described thus: qHTS assay to identify small molecule agonists of the estrogen receptor alpha (ER-alpha) signaling pathway in the presence of an antagonist - cell viability counter screen (AID 1259386).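 Also: series mostly up to about 92 µM; cells exposed to compounds for 22 h at 37 °C before the viability read; nearly all actives have a fitted effect of over 30% in size.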 The method, boiled down: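 In this counter screen, compound effects on VM7Luc4E2 viability were tested in the presence of the antagonist ICI-182,780 at 10.0nM final. Compounds were dosed at 15 concentrations, exposure lasted 22hr, and the CellTiter-Fluor signal was read.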

Test [9] deals with Progesterone receptor (Homo sapiens) (UniProt P06401). In words: qHTS assay to identify small molecule agonists of the progesterone receptor (PR) signaling pathway (AID 1346784; calls by dose curve; also: nearly all actives have a fitted effect of over 30% in size). The method, boiled down: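 The screen uses PR-UAS-bla HEK 293T cells in charcoal-stripped serum (2%). Compounds are applied for 16 hr at 37C after a 6 hr pre-incubation, and reporter activity is detected with a FRET beta-lactamase substrate after 2 hr at room temperature.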
Progesterone receptor (Homo sapiens), sequence (P06401 whole entry, looked up): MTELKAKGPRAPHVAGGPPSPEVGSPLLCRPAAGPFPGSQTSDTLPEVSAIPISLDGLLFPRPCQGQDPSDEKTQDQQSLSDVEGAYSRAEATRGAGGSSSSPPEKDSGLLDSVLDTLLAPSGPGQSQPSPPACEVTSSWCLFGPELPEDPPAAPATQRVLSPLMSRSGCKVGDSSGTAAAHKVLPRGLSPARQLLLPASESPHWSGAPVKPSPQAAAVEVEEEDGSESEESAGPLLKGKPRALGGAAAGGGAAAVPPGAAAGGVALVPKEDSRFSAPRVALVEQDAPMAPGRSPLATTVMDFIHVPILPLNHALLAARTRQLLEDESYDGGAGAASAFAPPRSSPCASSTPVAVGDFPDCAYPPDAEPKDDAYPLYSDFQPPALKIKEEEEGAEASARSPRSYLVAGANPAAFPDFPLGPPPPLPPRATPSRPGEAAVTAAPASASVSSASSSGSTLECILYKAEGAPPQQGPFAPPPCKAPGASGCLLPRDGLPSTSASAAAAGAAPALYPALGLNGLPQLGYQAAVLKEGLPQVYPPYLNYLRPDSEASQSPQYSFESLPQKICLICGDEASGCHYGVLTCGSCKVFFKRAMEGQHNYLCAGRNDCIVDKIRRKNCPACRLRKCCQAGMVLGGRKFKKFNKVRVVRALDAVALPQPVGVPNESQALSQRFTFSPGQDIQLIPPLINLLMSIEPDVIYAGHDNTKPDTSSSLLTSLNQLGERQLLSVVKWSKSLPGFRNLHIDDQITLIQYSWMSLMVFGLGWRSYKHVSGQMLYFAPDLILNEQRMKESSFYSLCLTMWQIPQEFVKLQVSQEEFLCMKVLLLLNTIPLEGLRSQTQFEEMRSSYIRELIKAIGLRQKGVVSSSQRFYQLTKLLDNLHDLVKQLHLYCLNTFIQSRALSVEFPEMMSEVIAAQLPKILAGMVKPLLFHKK

Test [10] can be described thus: qHTS assay to identify small molecule agonists of the progesterone receptor (PR) signaling pathway - cell viability counter screen (AID 1346799; calls by dose curve; also: nearly all actives have a fitted effect of over 45% in size; also: potency is read from the fitted curve at half-maximal effect). The method, boiled down:
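Viability was scored by ATP luminescence (CellTiter-Glo, 30 min, room temperature) in the same wells used for the reporter readout, after 16 hr compound exposure of PR-UAS-bla HEK293T cells.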

The nature of test [11]: qHTS assay to identify small molecule agonists of the TGF-beta/Smad signaling pathway - cell viability counter screen (AID 1346829). Also: top concentration of the series differs between compounds; nearly all actives have a fitted effect of over 45% in size. The method, boiled down: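 HEK 293T SBE-bla line, 5 hr compound exposure at 37 C, multiplexed CellTiter-Glo viability read by luminescence.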
Test [12] can be described thus: qHTS assay to identify small molecule agonists of the TGF-beta/Smad signaling pathway (AID 1346859; active = well fitted activation curve with a large enough effect in the signal ratio in the repeat runs, not every such curve was filed as active; the % refers to the signal ratio; also: series mostly up to about 77 µM). The method, boiled down:
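Dual-wavelength fluorescence (460/530 nm emission) quantified beta-lactamase expression under the Smad binding element in HEK 293T cells following 5 hr compound treatment at 37 C.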

Test [13] concerns the target Thyrotropin-releasing hormone receptor (Homo sapiens) (UniProt P34981). The test can be described thus: qHTS assay to identify small molecule antagonists of the thyrotropin-releasing hormone receptor (TRHR) signaling pathway (AID 1346877; active = well fitted inhibition curve with a large enough effect in the repeat runs, not every such curve was filed as active; also: series mostly up to about 51 µM). The method, boiled down: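 Kinetic fluorescence (3 min, 1 s resolution) following stimulation with TRH at 1 nM final; HEK293 cells bearing human TRHR; 5 min compound preincubation at RT; concentration-response over 15 points, triplicates.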

The target is the same in test [14]. The test can be described thus: qHTS assay to identify small molecule agonists of the thyrotropin-releasing hormone receptor (TRHR) signaling pathway (AID 1346891; calls by dose curve;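 also: HEK293 cells expressing TRHR with calcium dye readout; series mostly up to about 58 µM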). The method, boiled down:
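Kinetic fluorescence (3 min, 1 s intervals) reported intracellular calcium after compound transfer onto TRHR-Hek293 cells pre-loaded with dye for 2 h at 37 °C.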

Test [15] can be described thus: qHTS assay to identify small molecule antagonists of the progesterone receptor (PR) signaling pathway - cell viability counter screen (AID 1346798). Also: nearly all actives have a fitted effect of over 50% in size. Also: potency is read from the fitted curve at half-maximal effect. The method, boiled down: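 Viability was determined by ATP-based luminescence (CellTiter-Glo) in PR-UAS-bla HEK293T cells cultured in 2% charcoal-stripped serum and incubated 16 hr with compounds under R5020 stimulation.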

Test [16] addresses Progesterone receptor (Homo sapiens) (UniProt P06401). The test can be described thus: qHTS assay to identify small molecule antagonists of the progesterone receptor (PR) signaling pathway (AID 1346795; active = well fitted inhibition curve with a large enough effect in the signal ratio in the repeat runs, not every such curve was filed as active; the % refers to the signal ratio; also: potency is read from the fitted curve at half-maximal effect). The method, boiled down: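 After 6 hr plating at 37C in 2% stripped-serum medium, PR-UAS-bla HEK293T cells got compounds, then 1 nM R5020. Sixteen hours later, LiveBLAzer substrate was applied for 2 hr at room temperature and fluorescence was recorded.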

Test [17] is described as follows: qHTS assay to identify small molecule antagonists of the TGF-beta/Smad signaling pathway - cell viability counter screen (AID 1346824). Also: nearly all actives have a fitted effect of over 50% in size. The method, boiled down: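 SBE-bla HEK 293T cells, incubated overnight, then compound plus 0.25 ng/mL TGF-beta1 (stock added) for 5 hr at 37 C. Viability was read in the same wells by CellTiter-Glo luminescence after 30 min at room temperature.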

In test [18] the target is Estrogen receptor beta (Homo sapiens) (UniProt Q92731). The test can be described thus: qHTS assay to identify small molecule agonists of the estrogen receptor beta (ER-beta) signaling pathway (AID 1259377; active = well fitted activation curve with a large enough effect in the signal ratio in the repeat runs, not every such curve was filed as active; the % refers to the signal ratio). The method, boiled down: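 Measured by fluorescence intensity from a B/G FRET beta-lactamase substrate (2 h, room temperature) in ER-beta-UAS-bla HEK293T cells treated with DMSO-dissolved compounds for 16 hr at 37C and 5% CO2.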
Estrogen receptor beta (Homo sapiens), sequence (Q92731 whole entry, looked up): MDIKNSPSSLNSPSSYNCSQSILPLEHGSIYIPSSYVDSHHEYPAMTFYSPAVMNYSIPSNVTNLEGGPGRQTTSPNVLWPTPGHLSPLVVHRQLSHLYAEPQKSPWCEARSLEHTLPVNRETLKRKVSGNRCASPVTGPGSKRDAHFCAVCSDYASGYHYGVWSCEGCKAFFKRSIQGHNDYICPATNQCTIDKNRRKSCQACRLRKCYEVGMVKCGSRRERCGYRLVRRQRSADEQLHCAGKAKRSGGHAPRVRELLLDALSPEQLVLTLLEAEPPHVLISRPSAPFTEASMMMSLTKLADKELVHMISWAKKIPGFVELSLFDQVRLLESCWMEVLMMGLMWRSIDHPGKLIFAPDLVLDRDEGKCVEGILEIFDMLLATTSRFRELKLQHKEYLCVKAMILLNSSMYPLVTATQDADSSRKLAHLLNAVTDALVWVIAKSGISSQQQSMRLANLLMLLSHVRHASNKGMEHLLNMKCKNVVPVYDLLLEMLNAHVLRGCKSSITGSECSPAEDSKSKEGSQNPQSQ

For test [19] the target is unchanged. The test can be described thus: qHTS assay to identify small molecule antagonists of the estrogen receptor beta (ER-beta) signaling pathway (AID 1259378; active = well fitted inhibition curve with a large enough effect in the signal ratio in the repeat runs, not every such curve was filed as active; the % refers to the signal ratio). The method, boiled down: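 ER-beta-UAS-bla HEK293T cells in 2% charcoal-stripped FBS medium treated with compound plus 1nM final 17-beta-estradiol for 16 hr at 37C. Beta-lactamase reporter read by FRET substrate fluorescence after 2 hours at room temperature.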

Thyrotropin receptor (Homo sapiens), sequence (P16473 whole entry, looked up): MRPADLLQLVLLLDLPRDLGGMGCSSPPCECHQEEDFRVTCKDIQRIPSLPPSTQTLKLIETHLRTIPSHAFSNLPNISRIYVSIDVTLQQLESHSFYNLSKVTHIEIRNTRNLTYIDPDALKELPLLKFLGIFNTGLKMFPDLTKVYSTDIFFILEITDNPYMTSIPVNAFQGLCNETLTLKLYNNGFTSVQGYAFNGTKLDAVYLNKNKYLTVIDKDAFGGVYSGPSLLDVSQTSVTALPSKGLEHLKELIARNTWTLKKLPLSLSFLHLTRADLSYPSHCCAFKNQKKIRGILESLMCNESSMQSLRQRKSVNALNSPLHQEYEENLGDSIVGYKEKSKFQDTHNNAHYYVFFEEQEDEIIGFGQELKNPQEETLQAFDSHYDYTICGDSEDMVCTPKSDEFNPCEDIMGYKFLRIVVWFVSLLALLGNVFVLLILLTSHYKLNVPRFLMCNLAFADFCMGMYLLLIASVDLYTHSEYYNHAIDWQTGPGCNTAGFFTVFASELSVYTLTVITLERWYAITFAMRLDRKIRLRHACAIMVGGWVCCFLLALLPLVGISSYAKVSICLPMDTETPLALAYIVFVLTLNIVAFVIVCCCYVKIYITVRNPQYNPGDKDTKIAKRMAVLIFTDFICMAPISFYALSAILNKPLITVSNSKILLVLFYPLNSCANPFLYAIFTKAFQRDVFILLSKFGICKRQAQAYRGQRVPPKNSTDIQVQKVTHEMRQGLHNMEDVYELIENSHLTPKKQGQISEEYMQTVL
Androgen receptor (Homo sapiens), sequence (P10275 whole entry, looked up): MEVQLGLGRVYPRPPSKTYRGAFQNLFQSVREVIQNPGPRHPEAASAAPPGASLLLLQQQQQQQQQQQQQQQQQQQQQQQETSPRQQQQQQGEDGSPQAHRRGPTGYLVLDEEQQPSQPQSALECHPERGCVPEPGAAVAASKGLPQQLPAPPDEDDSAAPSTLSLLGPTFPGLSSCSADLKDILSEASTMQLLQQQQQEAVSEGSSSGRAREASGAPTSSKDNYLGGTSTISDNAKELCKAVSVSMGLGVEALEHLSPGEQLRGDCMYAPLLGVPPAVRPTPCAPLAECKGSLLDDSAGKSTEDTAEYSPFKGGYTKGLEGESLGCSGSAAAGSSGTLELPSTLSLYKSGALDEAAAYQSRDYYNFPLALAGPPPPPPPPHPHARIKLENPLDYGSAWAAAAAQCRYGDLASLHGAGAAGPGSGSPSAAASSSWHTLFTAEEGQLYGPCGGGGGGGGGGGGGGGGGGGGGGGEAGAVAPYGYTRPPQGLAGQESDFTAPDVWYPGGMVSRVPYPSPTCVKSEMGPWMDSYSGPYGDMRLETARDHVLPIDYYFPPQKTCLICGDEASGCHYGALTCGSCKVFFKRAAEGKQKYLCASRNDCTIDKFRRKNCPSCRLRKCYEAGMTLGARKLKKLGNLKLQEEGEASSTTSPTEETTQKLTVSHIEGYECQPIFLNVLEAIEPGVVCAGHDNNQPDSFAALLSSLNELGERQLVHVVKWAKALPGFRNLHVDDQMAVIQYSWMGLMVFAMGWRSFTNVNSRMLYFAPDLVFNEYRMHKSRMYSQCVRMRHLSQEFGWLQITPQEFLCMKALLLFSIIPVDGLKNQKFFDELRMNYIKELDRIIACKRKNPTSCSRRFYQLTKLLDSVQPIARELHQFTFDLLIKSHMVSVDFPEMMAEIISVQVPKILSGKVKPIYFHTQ
Thyrotropin-releasing hormone receptor (Homo sapiens), sequence (P34981 whole entry, looked up): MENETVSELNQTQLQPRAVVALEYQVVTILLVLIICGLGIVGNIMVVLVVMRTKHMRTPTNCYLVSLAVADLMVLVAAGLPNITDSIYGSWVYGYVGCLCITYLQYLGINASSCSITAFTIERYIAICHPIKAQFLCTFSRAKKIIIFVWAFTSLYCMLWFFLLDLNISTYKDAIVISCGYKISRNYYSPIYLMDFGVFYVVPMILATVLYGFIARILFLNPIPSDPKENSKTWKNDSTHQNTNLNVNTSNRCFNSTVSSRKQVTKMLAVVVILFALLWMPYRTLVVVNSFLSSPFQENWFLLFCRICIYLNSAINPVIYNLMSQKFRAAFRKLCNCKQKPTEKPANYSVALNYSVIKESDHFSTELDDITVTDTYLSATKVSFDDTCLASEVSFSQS

For `CC(Cl)CN(C)C` (configuration not stated), the Potency entry in test [1], in test [2], in test [3], in test [4], in [5] and in test [7] was “inactive” in each case. The Potency result in [8], in [9], in test [10], in test [11], in [13] and in [14] was “inactive” throughout. Moreover, the call in [6] and in test [12] was inactive.

For `CN(C)C1CSSSC1`, the Potency result in test [2], in test [4], in test [5], in test [7], in test [9] and in [15] was “inactive” throughout. Besides, the Potency result in test [10], in [13] and in test [14] was “inactive” each time. Further, the result in [6] and in test [12] was inactive.

As for `CC(C)N1C(=O)N(c2ccccc2)CSC1=NC(C)(C)C`, the Potency in [2] is 54.5 µM (active); in test [16], 17.2 µM (active). In addition, the Potency entry in [3], in [5], in test [8], in [9], in test [17] and in [11] was “inactive” in each case. The Potency result in test [13] is “inactive”. Moreover, the outcome in test [6] and in test [12] was inactive.

Consider `CCCCOCN(C(=O)CCl)c1c(CC)cccc1CC`, for which the Potency entry in test [3], in test [4], in test [8], in [9], in test [15] and in test [17] was “inactive” in each case. Besides, in test [11], the Potency entry was “inactive”. In addition, the call in test [6] was inactive. Besides, the Potency in test [7] was 61.1 µM (active).

Regarding `Cc1cc(SCc2sc(-c3ccc(C(F)(F)F)c(F)c3)nc2C)ccc1OCC(=O)O`, the Potency result in test [1], in test [8], in test [9], in test [17], in test [11] and in test [13] was “inactive” in each case. In addition, the Potency entry in [14] is “inactive”. The Potency in test [2] is 15.4 µM (active); in test [4], 13.7 µM (active); in [16], 17.2 µM (active); in [15] it was 19.3 µM (active); in test [10], 8.63 µM (active).

For `Oc1ccc(I)cc1`, the Potency result in test [2], in test [4], in test [7], in [8], in test [9] and in test [10] was “inactive” in each case. Further, the Potency entry in test [17] and in test [11] was “inactive” throughout. In addition, the call in [6] and in [12] was inactive.

Consider `CC(C)[C@H](C(=O)O[C@H](C#N)c1cccc(Oc2ccccc2)c1)c1ccc(Cl)cc1`, for which the Potency entry in [1], in test [4], in [7], in test [8] and in test [17] was “inactive” throughout. Moreover, the result in [6] and in [12] was inactive.

Consider `NC(=O)CCl`, for which the Potency entry in test [18], in test [2], in [3], in test [4], in test [5] and in test [7] was “inactive” in each case. The Potency result in [10], in test [17], in test [13] and in test [14] was “inactive” throughout. Further, the molecule was called inactive in test [6] and in [12].

On to `Cn1[nH]nnc1=S`, for which the Potency result in test [19], in [1], in [2], in test [4], in test [5] and in [7] was “inactive” throughout. Further, the Potency entry in test [8], in test [9], in test [17], in test [11], in [13] and in test [14] was “inactive” throughout. The molecule was called inactive in [6] and in [12].

As for `CCOC(=O)C1(c2ccccc2)CCN(CCC(C#N)(c2ccccc2)c2ccccc2)CC1`, the Potency entry in test [18], in test [1], in [3], in test [4], in test [5] and in test [7] was “inactive” in each case. Further, the Potency entry in test [8], in [9], in [15], in test [10], in [17] and in test [11] was “inactive” each time. Moreover, the Potency entry in test [13] is “inactive”. The call in [6] and in test [12] was inactive.

For `Oc1c(Cl)c(Cl)cc(Cl)c1Cl`, the Potency result in test [3], in test [4], in test [5], in [7], in test [8] and in test [15] was “inactive” throughout. The Potency result in [17], in test [11], in test [13] and in test [14] was “inactive” throughout. Besides, the molecule was classed as inactive in test [6] and in test [12].
